Screening data as filed in PubChem BioAssay.
IL-1B inflam inh: inflammasome signaling inhibition, IL-1 beta readout. THP-1 LPS/ATP IL-1B secretion, AlphaLISA, 16 h; stronger effect = lower value. activity change, % at 57.5 µM. actives 4.7% (n = 360,000). AID 743279; in the data active = activity change below about -50%; inconclusive = mostly about -30% to -49%
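Secreted IL-1B measured by AlphaLISA bead assay after 16 h compound exposure of THP-1 cells; compounds (final up to 57.5 uM) added 1 h before LPS (250 ng/mL) and ATP (1.25 mM) stimulation; lower signal means less secretion.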
ELG1 repair inh: blocks ELG1-dependent DNA repair in HEK293T cells | Potency, µM (doses to about 46.1 µM), for the others: at the highest dose activity change, negative = inhibition, most hits filed as inhibitors | actives 2.3% (n = 330,000) | HEK293T ELG1-luciferase reporter, luminescence, 16 h; DNA damage induced by 5-fluorouridine; also: potency is read from the fitted curve at half-maximal effect; nearly all actives have a fitted effect of over 55% in size
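Step one: seed 2,000 cells per well. Step two: pin-transfer compound or DMSO alongside 5-fluorouridine. Step three: incubate 16 hr, 37 °C, 5% CO2. Step four: add ONE-Glo, wait 30 min, read luminescence.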
TDP1 cell noCPT: qHTS for Inhibitors of human tyrosyl-DNA phosphodiesterase 1 (TDP1): qHTS in cells in absence of CPT; DT40 Tdp1-/- hTDP1 cells, no CPT, ATP luminescence, 48 h; AID 686978, 2013; actives 15% (n = 420,000); Potency, µM (doses to about 46.2 µM), inactives show top-dose activity change, negative = growth inhibition, usual class: inhibitors; also: potency is read from the fitted curve at half-maximal effect; nearly all actives have a fitted effect of over 55% in size
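Seeded 400 DT40-hTDP1 cells/well (vehicle DMSO, no 20 nM CPT); pinned compounds; ≥48 hr at 37 °C; CellTiter-Glo luminescence as viability measure.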
TDP1 cell CPT: growth inhibition of DT40 Tdp1-/-;hTDP1 cells with camptothecin (screen for TDP1 inhibitors). Potency, µM (doses to about 46.2 µM), without a hit: top-dose activity change, negative = growth inhibition, most hits filed as inhibitors. chicken DT40 Tdp1-/-;hTDP1 cells + 20 nM CPT, ATP luminescence, 48 h. actives 12% (n = 420,000); also: potency is read from the fitted curve at half-maximal effect; nearly all actives have a fitted effect of over 55% in size
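Chicken DT40 Tdp1-/- cells complemented with human TDP1, 400 cells/well, exposed to compounds plus 20 nM camptothecin for at least 48 h at 37 C; viability read as ATP content by CellTiter-Glo luminescence.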
HT1080-NT tox: kills 2HG-producing HT-1080-NT fibrosarcoma cells. Potency, µM (series often up to 46.1 µM), for the others: top-dose activity, negative = less viability, actives largely listed as cytotoxic. actives 1.6% (n = 360,000). HT-1080-NT fibrosarcoma viability, CellTiter-Glo ATP luminescence, 48 h. AID 686970;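 also: NT is the 2HG producing partner of a matched IDH1 knockdown line; potency is read from the fitted curve at half-maximal effect; 0% = DMSO-treated cells and -100% = media-only wells without cells; nearly all actives have a fitted effect of over 55% in size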
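Compounds were tested in concentration-response format on HT-1080-NT cells for 48 hours at 37 degrees C. Cell viability came from CellTiter-Glo luminescence; curves were classified by r2, response magnitude and activity.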
HT1080 IDH1KD tx: toxicity to HT-1080 IDH1 knockdown cells (counter line); HT-1080 IDH1 knockdown viability, ATP luminescence, 48 h; Potency, µM (titrated, usually from 46.1 µM), without a hit: top-dose activity, negative = toxicity, usual class: cytotoxic; actives 2% (n = 360,000);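 also: potency is read from the fitted curve at half-maximal effect; 0% = DMSO wells and -100% = cell-free medium wells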
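Using the IDH1-knockdown HT-1080 line run in the same batch and compound series as the NT line, viability after 48 h at 37 °C was determined by CellTiter-Glo luminescence and expressed as % activity.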
The depositor's hits bear a star; i = inactive; ? = inconclusive; · = no result given; [ ] = another dose, or the depositor's remark. Hits are enriched below; roughly 19% of the tested compounds scored in any of these assays. Unless noted, calls follow the shape of the dose curve; as a rule, active = well fitted curve in the direction sought with a large enough effect; inconclusive = small, poorly fitted or top-dose-only effect, or another doubt; inactive = no such curve, though single readings can be large; an effect the other way counts as inactive or inconclusive. Unless noted, % is scaled to controls: 0 for no effect and ±100 for the full control effect.

SMILES	IL-1B inflam inh	ELG1 repair inh	TDP1 cell noCPT	TDP1 cell CPT	HT1080-NT tox	HT1080 IDH1KD tx
O=C(NCCCN1CCOCC1)c1cc2c(s1)-c1ccccc1OC2	?	?	-29%	-30%	-21%	-29%
CCN(Cc1ccccc1)S(=O)(=O)c1ccc(OC)cc1	-4	?	16µM*	?	-2%	1%
N#Cc1ccccc1S(=O)(=O)N1CCNS(=O)(=O)c2ccccc21	6	14%	-1%	10%	14%	11%
CCNC(=O)CC1C(=O)N(c2cccc(OC)c2)C(=O)N1Cc1ccc(OC)c(OC)c1 (centres undefined)	·	·	-15%	10%	·	·
CN(Cc1c(F)cccc1Cl)C(=O)CNC(=O)c1sc2ccccc2c1Cl	-52*	?	-24%	-21%	-2%	-6%
COc1ccc2cc(C3c4cc(OC)c(OC)cc4CCN3C(=O)c3ccco3)c(=O)[nH]c2c1 (centres undefined)	12	-17%	?	-56%	-4%	-25%
O=C(NCCc1ccccc1)C1COc2ccccc2O1 (centres undefined)	-6	?	-24%	-8%	16%	12%
COc1ccc(CN2C(=O)CCC2(C)c2nc3ccccc3[nH]2)cc1 (centres undefined)	2	·	18%	19%	23%	22%
CCOC(=O)N1CCc2c(sc3c2C(=O)NC(c2ccccc2)N3)C1 (centres undefined)	0	9%	3.3µM*	6.5µM*	?	15µM*
CCOc1ccc(N2CC(C(=O)NNC(=O)c3ccc(Br)cc3)CC2=O)cc1 (centres undefined)	-14	0%	?	-28%	-5%	-9%
Nc1n[nH]c(N)c1N=Nc1ccccc1	-66*	11%	2%	11%	15%	3%
COc1ccc(/C=N/NC(=O)c2cc(-c3ccccc3)nc3ccccc23)c(OC)c1	-24	12µM*	?	15µM*	-13%	0%
COc1ccc(N(C(=O)CCl)C(C(=O)NC2CCCCC2)c2cccnc2)cc1 (centres undefined)	-102*	21µM*	2.3µM*	3.3µM*	7.3µM*	5.8µM*
COc1ccc(-c2ccc3c(c2)O[C@H](CN(C)C(=O)Nc2ccccc2F)[C@@H](C)CN([C@H](C)CO)S3(=O)=O)cc1	12	·	16µM*	23µM*	-16%	-23%
CN(C)C(CNC(=O)C1CC(=O)N(c2cccc(C(F)(F)F)c2)C1)c1ccccc1 (centres undefined)	-16	·	?	-19%	-8%	-1%
COc1ccc(-n2nc(C)c3c(C(F)(F)F)cc(-c4cccnc4)nc32)cc1	·	·	-23%	-18%	·	·
Cc1ccc2nc(-c3cccs3)c(Nc3c(C)cccc3C)n2c1	·	·	26µM*	23µM*	·	·
CCOc1ccccc1CNC(=O)c1ccc(-c2nc(CSc3ccc(C)cc3)c(C)o2)cc1	·	·	13µM*	9.2µM*	·	·
CC(O)(CS(=O)(=O)Cc1ccccc1Cl)C(=O)Nc1cccc(C(F)(F)F)c1 (centres undefined)	-9	-1%	-16%	-18%	?	-30%
Cc1cccc(CN2CCN(CC(=O)Nc3c(C)cccc3C)S2(=O)=O)c1	·	·	16µM*	?	·	·
CCCNC(=S)N1CCC(C(=O)c2ccc(F)cc2)CC1	-9	-14%	16µM*	15µM*	0%	-23%
Cn1c(N)c(C(=O)COC(=O)c2cc(S(=O)(=O)N3CCOCC3)ccc2F)c(=O)n(C)c1=O	-105*	?	5%	5%	?	?
COc1ccc([C@@H]2[C@@H]3C(=O)N(C(C)(C)C)C(=O)[C@@H]3[C@]3(C)C(=O)N(c4cccc(Br)c4)C(=O)N23)cc1	0	-25%	?	?	-13%	-15%
CCOC(=O)c1c(C)n(C)c2cc(Br)c(O)c(O)c12	0	?	?	-28%	-8%	-1%
Cc1c(C(=O)OC2CCCCC2)[nH]c2c1C(=O)CC(c1ccccc1Cl)C2 (centres undefined)	·	·	2.1µM*	4.1µM*	·	·
SMILES	IL-1B inflam inh	ELG1 repair inh	TDP1 cell noCPT	TDP1 cell CPT	HT1080-NT tox	HT1080 IDH1KD tx
Cc1cc(C(=O)Nc2cccc(S(=O)(=O)N3CCCCC3)c2)c2ccccc2n1	7	-3%	?	?	-27%	-19%
CC(C)N1CCc2c(sc(NC(=O)CCc3ccccc3)c2C(N)=O)C1	?	-23%	-7%	-2%	-3%	-3%
COc1ccc(-c2noc(CN3CCN(c4ccccc4OC)CC3)n2)cc1OC	·	·	?	21µM*	·	·
CCc1nc2ccc(C(=O)NCc3cc(OC)ccc3OC)cc2nc1CC	·	·	?	16µM*	·	·
CC(C)(C)Nc1nc(Cl)nc(NCc2ccccc2)n1	1	-2%	?	18µM*	0%	-1%
CCOC(=O)CC(=O)CSc1nc2c(c(-c3cccs3)c1C#N)CCC2	23	-6%	-4%	3%	-1%	9%
CC(C)Oc1ccc2ccccc2c1CNC[C@H]1O[C@@H](n2cnc(C(N)=O)n2)[C@H](O)[C@@H]1O	6	·	-13%	29%	-3%	3%
CCOc1cccc(/C=N/Nc2nc(N3CCCC3)nc(N3CCCC3)n2)c1O	-108*	?	13µM*	16µM*	24%	2%
CCN(CC)c1ccc(S(=O)(=O)N2CCCCC2)cc1NC(=O)CSCc1c(C)noc1C	?	·	?	?	-3%	-16%
CCCC(O)(c1ccccc1)C(CN1CCOCC1)c1ccccc1 (centres undefined)	26	?	?	21µM*	6%	12%
CCOc1cc2[nH]c(=S)n(Cc3ccc(C(=O)NCCN(CC)CC)cc3)c(=O)c2cc1OCC	-99*	27%	?	?	?	?
CC(=O)c1ccccc1C(=O)N1CCC(n2nccc2NC(=O)C2CC2)CC1	0	5%	-2%	-9%	-2%	-2%
Cn1c(C(c2cc3ccccc3n2C)c2cc3ccccc3n2C)cc2ccccc21	·	·	3.5µM*	5.6µM*	·	·
CCN(CC)c1ccc(C(=C2C=CC(=[N+](CC)CC)C=C2)c2ccc(S(=O)(=O)O)cc2S(=O)(=O)[O-])cc1	-94*	·	?	23µM*	23µM*	?
